# IMPase Li inh – membrane-permeable IMPase blocker, potentiated with lithium | CHO-M1 cells, IP1 TR-FRET (IP-One), carbachol + lithium | Potency, µM (series often up to 59.4 µM), for inactives: top-dose activity, negative = IMPase inhibition, most hits filed as inhibitors | hit rate 0.35% among 210,000 | AID 1457;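 further: IP1 builds up when IMPase is blocked and the TR-FRET signal falls; potency means the concentration at half of the fitted maximal effect; plate controls were basal vehicle for no effect and high inhibitor control for full effect; nearly all actives have a fitted effect of over 50% in size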
#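 Readout is a homogeneous TR-FRET IP1 immunoassay (Ex 320, Em 665 and 620), where raised cytosolic IP1 lowers signal. Cells were CHO-M1 treated 30 min at 37C with test compounds plus a little lithium; AC50 values came from Hill-equation fitting.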
# NPSR antag – antagonists of human neuropeptide S receptor cAMP signaling | CHO-NPSR cells, cAMP TR-FRET, antagonist mode | Potency, µM (series often up to 38.3 µM), for the others: at the top dose activity change, negative = inhibition, actives largely listed as inhibitors | AID 1461 | hit rate 1% among 220,000; further: potency means the concentration at half of the fitted maximal effect; on the % scale 0 is the no-effect control and ±100 the full control effect; nearly all actives have a fitted effect of over 50% in size
# Target sequence (Q6W5P4 whole entry, looked up): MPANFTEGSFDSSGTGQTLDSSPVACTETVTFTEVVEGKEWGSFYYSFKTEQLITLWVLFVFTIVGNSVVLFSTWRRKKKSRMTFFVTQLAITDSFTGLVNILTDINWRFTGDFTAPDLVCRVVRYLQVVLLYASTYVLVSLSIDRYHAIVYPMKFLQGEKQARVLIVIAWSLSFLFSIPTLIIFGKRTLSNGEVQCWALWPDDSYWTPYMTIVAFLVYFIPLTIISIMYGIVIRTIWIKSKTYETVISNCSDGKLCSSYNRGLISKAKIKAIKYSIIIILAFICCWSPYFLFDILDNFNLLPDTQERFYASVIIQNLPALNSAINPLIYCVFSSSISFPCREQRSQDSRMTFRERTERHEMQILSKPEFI
# PNC assembly inh – perinucleolar compartment assembly inhibition | hit rate 3.1% among 140,000 | PC3M PTB-GFP, PNC prevalence imaging, 16 h; active compounds read low | AID 2417 | activity change (PNC), negative = inhibition, % at 10 µM;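 active means readout at or below -70, meaning at least 70% loss of cells showing the perinucleolar compartment, a nuclear body marking cancer cells; inconclusive means readout between -30 and a set limit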;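 further: plate controls were DMSO wells for no effect and camptothecin positive control wells for full effect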
#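 Read-out is percentage of cells bearing a perinucleolar compartment, from automated 20x imaging of fixed, Hoechst-stained PC3M PTB-GFP cells. Cells were seeded 4 h, then exposed 16 h to compound (23 nl of library stock) in duplicate plates.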
# HTT cytoprotect – cytoprotection in Huntington HTT-Q103 PC12 cell model; Potency, µM (titrated, usually from 56.4 µM), without a hit: cytoprotection (ATP increase), usual class: activators; hit rate 0.14% among 230,000; PC12 HTT-Q103 induced, cytoprotection, ATP luminescence, 40 h; further: potency means the concentration at half of the fitted maximal effect; % of control where 0% means no effect; nearly all actives have a fitted effect of over 45% in size
#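 Huntington model: PC12 line, ecdysone-inducible HTTQ103 exon1–GFP, tebufenozide 100 nM. Test articles in a dose series. Endpoint luminescence from cellular ATP.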
# IMPase cell inh – membrane-permeable compound that blocks inositol monophosphatase; CHO-M1 cells, IP1 accumulation, HTRF TR-FRET ratio; inhibition (IP1 accumulation), % at 46.1 µM; 120,000 tested, under 10 active; active means well fitted curve in the direction sought with a large enough effect in the signal ratio, not every such curve was filed as active; inconclusive means small, poorly fitted or top-dose-only effect, or a change in a side signal; inactive means no such curve, though single readings can be large or run the other way; the % refers to the signal ratio;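 further: cells stimulated with carbachol in lithium chloride buffer; plate controls were DMSO basal wells for no effect and reference inhibitor wells for full effect; higher means more IMPase inhibition seen as more IP1 and lower FRET ratio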
# Target sequence (P97697 whole entry, looked up): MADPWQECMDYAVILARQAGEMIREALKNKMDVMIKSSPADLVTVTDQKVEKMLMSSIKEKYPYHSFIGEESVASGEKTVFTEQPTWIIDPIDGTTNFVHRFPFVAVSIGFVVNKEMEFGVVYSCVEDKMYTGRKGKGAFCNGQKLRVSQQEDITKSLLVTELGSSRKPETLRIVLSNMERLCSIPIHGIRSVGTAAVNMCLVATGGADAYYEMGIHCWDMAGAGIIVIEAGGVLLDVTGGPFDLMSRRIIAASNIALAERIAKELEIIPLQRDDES
#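 In this qHTS, compounds (final up to 46 uM) act on CHO-M1 cells that are then activated through the M1 receptor with carbachol, in pH 7.4 buffer containing 50 mM LiCl, for 30 min. IP1 accumulation is quantified by the IP-One immunoassay.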
# HTT aggregate – reduces HttQ103-GFP aggregates in PC12 cells. hit rate 1.1% among 220,000. Potency, µM (highest dose often 46.1 µM), inactives show top-dose activity change, negative = inhibition, hits mostly inhibitors. PC12 HttQ103-GFP aggregates, Acumen cytometry, 40 h; further: potency means the concentration at half of the fitted maximal effect; on the % scale 0 is the no-effect control and ±100 the full control effect; nearly all actives have a fitted effect of over 60% in size
#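 Ecdysone-promoter PC12 model expressing HTT exon 1 Q103 fused to GFP, induced by tebufenozide at 100 nM final. Compounds titrated; aggregates sized 1–25 µm scored on a 488 nm laser cytometer.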
# * = called active by the depositor; ? = inconclusive; nt = no result shown; [ ] = remark or other dose. Most compounds without a hit are left out; they make up all but 3.4% or so of the library. Unless noted, the call rests on the fitted dose curve; in most records, active means well fitted curve in the direction sought with a large enough effect; inconclusive means small, poorly fitted or top-dose-only effect, or another doubt; inactive means no such curve, though single readings can be large; an effect the other way counts as inactive or inconclusive.
SMILES,IMPase Li inh,NPSR antag,PNC assembly inh,HTT cytoprotect,IMPase cell inh,HTT aggregate
CCCC(=O)O[C@]1(C(=O)CCl)[C@H](C)C[C@@H]2[C@H]3CCC4=CC(=O)C=C[C@]4(C)[C@@]3(F)C(=O)C[C@@]21C,nt,nt,nt,-11.1%,nt,2.5%
CCOC(=O)c1c(CSC(=N)N)n(-c2ccc(C)cc2)c2cc(Br)c(OC(C)=O)cc12,7.6%[38.3 µM],10µM*,56.7,-133.2%,1.4,?
Cc1cccc(N2CC(C(=O)OCC(=O)c3ccc(OC(=O)c4cccs4)cc3)CC2=O)c1C (stereo not drawn),3.2%[38.3 µM],-8.1%[46.1 µM],-83.1*,15.5%,-3.8,4.6%
O=C(Nc1nc2ccc(S(=O)(=O)N3CCCCC3)cc2s1)c1ccncc1,38.0%[38.3 µM],1.9%[46.1 µM],-4.2,-9.9%[10 µM],10.5,3.55µM*
Cc1cc(N2C(=O)C(O)=C(C(=O)c3cccs3)C2c2cccc(O)c2)no1 (stereo not drawn),-28.2%[38.3 µM],-1.8%[46.1 µM],?,9.4%,-13.9,14.8%
Cc1cc(NC(=O)CSC2=NCCS2)no1,17.9%[38.3 µM],-2.4%[46.1 µM],-108.6*,-2.8%,1.8,3.9%
O=C(O)/C=C/c1ccc([N+](=O)[O-])o1,-5.8%,6.7%,nt,-5.2%,nt,21.5%
Cn1cnc([N+](=O)[O-])c1S(=O)(=O)c1cccc(Cl)c1,8.3%,-12.6%,196.8,nt,nt,5.62µM*
COc1ccc(C(C)=O)cc1CSc1nnc(Nc2ccccc2)s1,6.0%,4.2%,4.4,nt,nt,?
Cc1occc1C(=O)NN1C(=O)C2C3CCC(O3)C2C1=O (stereo not drawn),-5.3%,16.7%,-102.2*,nt,nt,-15.7%
O=C(NNc1ccc([N+](=O)[O-])cc1)C1CC2CCCC(C1)C2=O (stereo not drawn),-4.9%[38.3 µM],0.8%[46.1 µM],-108.8*,-6.6%,2.2,-0.6%
Cn1cc(Cl)c(-c2n[nH]c(=S)n2-c2ccc(F)cc2)n1,?,-8.8%,-23.5,14.0%[10 µM],nt,13.5%
Cc1nc2ccc([N+](=O)[O-])cc2nc1C,8.2%,23.1%,nt,-1.8%,nt,-7.1%
O=S(=O)(c1ccc2c(c1)C(=NO)c1cc(S(=O)(=O)N3CCCCC3)ccc1-2)N1CCCCC1,-2.8%[38.3 µM],2µM*,2.0,-135.5%[10 µM],0.9,?
CSCC(=O)Nc1cc(C)on1,nt,5.7%,nt,-7.4%[10 µM],nt,-2.9%[9.22 µM]
O=C(CNS(=O)(=O)c1ccc2ccccc2c1)OCC(=O)c1ccc(Br)s1,1.78µM*,?,44.8,-5.7%,?,6.8%
COC1OC(CO)C(OC2OC(C(=O)O)C(OC3OC(COS(=O)(=O)O)C(OC4OC(C(=O)O)C(OC5OC(CO)C(OC6OC(C(=O)O)C(OC7OC(COS(=O)(=O)O)C(OC8OC(C(=O)O)=C[C@H](O)C8OS(=O)(=O)O)C(O)C7NC(C)=O)[C@@H](O)C6O)C(O)C5NC(C)=O)[C@@H](O)C4O)C(O)C3NC(C)=O)[C@@H](O)C2O)C(O)C1NC(C)=O (stereo partly drawn),1.9%,nt,nt,18.0%,nt,-14.2%
CC(C)Oc1ccc(/C(O)=C2/C(=O)C(=O)N(CCN3CCOCC3)C2c2ccccc2)cc1 (stereo not drawn),5.01µM*,16.1%[46.1 µM],-17.4,-7.3%,?,2.3%
CC1(C)C(=O)C=C[C@@]2(C)C1C=C[C@@]1(C)C2CC[C@@]2(C)C(c3ccoc3)OC(=O)C3OC312 (stereo partly drawn),11.2%,nt,nt,-4.7%,nt,nt
O=C(COc1cc(O)c2c(=O)c3ccccc3oc2c1)OCc1ccccc1,nt,-8.0%,nt,11.8%[10 µM],nt,-12.1%[9.22 µM]
COc1ccc2c(c1)[n+]([O-])c(/C(C)=N/NC(N)=S)c(C)[n+]2[O-],nt,nt,nt,0.4%[10 µM],nt,nt
O=C(Nc1ccc2c(c1)OCCO2)N1CCN(c2ccc(F)cc2)CC1,5.1%,-8.0%[46.1 µM],-112.1*,-0.9%[10 µM],0.1,-9.5%
CN(C)c1ccc(/C=N\NC(=O)c2cnc3ccccc3c2)cc1,0.0%,nt,nt,-2.2%[10 µM],nt,nt
COc1cccc(Cn2c(=O)c(-c3ccccc3)nc3cnc(N(C)C)nc32)c1,?,nt,nt,-32.8%,nt,nt
COc1ccc(CN2CCN(CC(O)Cn3c4ccccc4c4ccccc43)CC2)cc1 (stereo not drawn),9.8%,-17.6%,-101.7*,-7.6%[10 µM],nt,?
SMILES,IMPase Li inh,NPSR antag,PNC assembly inh,HTT cytoprotect,IMPase cell inh,HTT aggregate
Clc1ccc(Cl)c(SCCCN2CCNCC2)c1,17.4%,nt,nt,5.3%[10 µM],nt,nt
CC(C)Nc1nnc(SCC(=O)c2c(N)n(Cc3ccccc3)c(=O)n(C)c2=O)s1,0.9%[38.3 µM],-18.2%[46.1 µM],?,-17.5%,22.1,0.112µM*
CCOC(=O)N=Nc1c2ccccc2c2nc3no[nH]c3nc12,23.0%,6.31µM*,nt,-183.0%,nt,1.26µM*
O=C(CSc1nc(Nc2ccccc2)nc(N2CCOCC2)n1)N1CCc2ccccc21,19.6%[38.3 µM],-5.0%[46.1 µM],-116.6*,9.1%[0.074 µM],?,-0.7%
CCOC(=O)CNS(=O)(=O)c1ccc(C)cc1,-2.5%,3.9%,-113.4*,nt,nt,16.2%
CC1CCCN(c2nc3c(c(=O)[nH]c(=O)n3C)n2Cc2ccccc2Cl)C1 (stereo not drawn),32.2%[38.3 µM],-18.8%[46.1 µM],-87.3*,7.5%,8.6,-4.4%
O=C(CN1CCCc2ccccc21)N/N=C/c1c(O)ccc2ccccc12,-0.4%,-14.0%,6.3,-54.5%[10 µM],1.8,10µM*
COc1ccccc1-c1nn2c(C3COc4ccccc4O3)nnc2s1 (stereo not drawn),31.6µM*,?,?,-21.9%[0.074 µM],5.4,-16.2%
O=c1cc(-c2ccc(O)cc2)oc2cc(OC3OC(CO)C(O)C(O)[C@H]3O[C@@H]3OC[C@@](O)(CO)C3O)cc(O)c12 (stereo partly drawn),4.8%,nt,nt,nt,nt,nt
O=S(=O)(Nc1nc2c(s1)CCCC2)c1ccc2ccccc2c1,20.2%[38.3 µM],2.4%[46.1 µM],-24.4,13.9%,2.3,11.2µM*
O=C(N/N=C/c1sc(N2CCOCC2)nc1-c1ccccc1)c1ccccc1O,21.9%,-20.0%,20.7,25.8%[10 µM],nt,?
CC(C(=O)N1c2ccccc2Sc2ccccc21)n1nnc(-c2cccs2)n1 (stereo not drawn),33.9%[38.3 µM],?,-1.1,-5.5%[10 µM],12.7,3.98µM*
Cc1ccc(-c2nnc(Nc3ccc(Br)cc3)c3ccccc23)cc1S(=O)(=O)NCC1CCCO1 (stereo not drawn),nt,nt,nt,nt,-5.1,nt
C/C(=C\C(=O)c1ccccc1)Nc1ccc(Br)c(Cl)c1,1.5%[38.3 µM],-14.6%[46.1 µM],37.8,14.2%,5.9,-13.5%
CCc1[nH]nc2c1C(c1cccc(OC(=O)N3CCOCC3)c1)C(C#N)=C(N)O2 (stereo not drawn),5.7%,-4.5%[46.1 µM],?,0.7%[10 µM],-0.7,-13.3%
CS(=O)(=O)N1CCC(C(=O)Nc2cc(Cl)cc(Cl)c2)CC1,1.5%,8.6%,nt,-42.8%,nt,-1.2%
Cc1ccc2c(c1)c(=O)c1ccccc1n2CCCC(=O)Nc1c(F)cccc1F,nt,nt,nt,nt,-5.0,nt
Cc1c(C(=O)N/N=C/c2ccc(N(C)C)cc2)[nH]c2ccc(Cl)cc12,-5.2%,2.8%,-113.0*,-53.6%[10 µM],nt,-7.1%
CN1CCC2(CC1)CCN(C(=O)c1cccc(F)c1)CC2,18.6%,nt,nt,?,nt,nt
